Assay results from PubChem BioAssay (EPA / NIEHS).
Inconclusive results are not listed. Calls of active or inactive are those of the source. The calls were made as follows, unless noted: active = hit-call score of the fitted dose curve at least 0.9, where 1 is the maximum; inactive = score below 0.9.

Assays:
[1] = TOX21_p53_BLA_p2_viability: Viability Assessment in the Tox21 HCT-116 p53 Agonism Beta-lactamase Assay, Phase 2 (AID 2283591; active = hit-call score of the fitted dose curve at least 0.9, where 1 is the maximum;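 also: compound exposure lasted 16 h at 37 °C; actives lower the ATP signal meaning cytotoxicity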)
Method in brief: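 Cytotoxicity readout: CellTiter-Glo ATP luminescence, 30 min at room temperature, after the beta-lactamase read. Cells were HCT116 exposed 16 h at 37C to compounds pin-transferred at 217-fold dilution from DMSO stocks.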

[2] = TOX21_p53_BLA_p3_viability: Viability Assessment in the Tox21 HCT-116 p53 Agonism Beta-lactamase Assay, Phase 3 (AID 2283593; active = hit-call score of the fitted dose curve at least 0.9, where 1 is the maximum;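 also: cells exposed to compound for 16 h before reading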)
Method in brief: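 Cellular ATP was quantified by CellTiter-Glo luminescence, read after 30 min at room temperature. Beforehand, HCT116 cells (4000/well) received compound 5 h post-seeding, 217-fold diluted from DMSO, then incubated 16 h at 37C.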

[3] = biological target: Cellular tumor antigen p53 (Homo sapiens) (UniProt P04637); assay: TOX21_p53_BLA_p3_ratio: Tox21 HCT-116 p53 Agonism Beta-lactamase Assay, Ratio, Phase 3 (AID 2283596; active = hit-call score of the fitted dose curve at least 0.9, where 1 is the maximum)
Sequence of Cellular tumor antigen p53 (Homo sapiens) (P04637 whole entry, looked up): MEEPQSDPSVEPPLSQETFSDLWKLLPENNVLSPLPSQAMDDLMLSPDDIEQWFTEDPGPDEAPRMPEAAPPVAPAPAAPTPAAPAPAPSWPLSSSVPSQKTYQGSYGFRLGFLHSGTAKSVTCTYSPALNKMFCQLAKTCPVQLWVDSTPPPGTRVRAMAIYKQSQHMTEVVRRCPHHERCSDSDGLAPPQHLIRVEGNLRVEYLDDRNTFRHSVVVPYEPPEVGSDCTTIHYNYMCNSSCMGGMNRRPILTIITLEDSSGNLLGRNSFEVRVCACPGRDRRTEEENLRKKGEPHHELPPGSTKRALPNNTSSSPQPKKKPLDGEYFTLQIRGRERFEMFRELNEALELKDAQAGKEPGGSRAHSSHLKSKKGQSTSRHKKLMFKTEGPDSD
Method in brief: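 Cells were seeded at 4000/well, rested 5 h at 37C, then dosed with DMSO compound solutions (217-fold dilution) for 16 h. CCF4-AM substrate was loaded for 2 h at room temperature, and the 460/530 nm emission ratio was fitted for gain of signal versus DMSO.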

[4] = TOX21_p53_BLA_p4_viability: Viability Assessment in the Tox21 HCT-116 p53 Agonism Beta-lactamase Assay, Phase 4 (AID 2283597; active = hit-call score of the fitted dose curve at least 0.9, where 1 is the maximum;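 also: hits lower the luminescence signal meaning cytotoxicity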)
Method in brief: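 Viability is taken as cellular ATP: after 16 h compound exposure of HCT116 cells and a 2 h room-temperature CCF4-AM substrate step, CellTiter-Glo reagent is added and luminescence is measured 30 min later.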

[5] = biological target: Cellular tumor antigen p53 (Homo sapiens) (UniProt P04637); assay: TOX21_p53_BLA_p5_ratio: Tox21 HCT-116 p53 Agonism Beta-lactamase Assay, Ratio, Phase 5 (AID 2283599; active = hit-call score of the fitted dose curve at least 0.9, where 1 is the maximum)
Method in brief: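 Beta-lactamase reporter ratio (blue 460 nm over green 530 nm, 405 nm excitation) after 2 h CCF4-AM loading, in HCT-116 cells exposed 16 h at 37 C to compounds pinned at 217-fold dilution. Increases relative to DMSO baseline scored.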

[6] = TOX21_p53_BLA_p5_viability: Viability Assessment in the Tox21 HCT-116 p53 Agonism Beta-lactamase Assay, Phase 5 (AID 2283600; active = hit-call score of the fitted dose curve at least 0.9, where 1 is the maximum)
Method in brief: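 Viability is taken from cellular ATP content, measured by luciferase luminescence in the same wells after the beta-lactamase ratio read. Cells are seeded at 4000 per well and exposed to DMSO-dissolved compounds, diluted 217-fold, for 16 h.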

[7] = biological target: Cellular tumor antigen p53 (Homo sapiens) (UniProt P04637); assay: TOX21_p53_BLA_p4_ratio: Tox21 HCT-116 p53 Agonism Beta-lactamase Assay, Ratio, Phase 4 (AID 2283601; active = hit-call score of the fitted dose curve at least 0.9, where 1 is the maximum)
Method in brief: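 Signal is the blue/green (460nm/530nm) ratio of cleaved versus uncleaved CCF4-AM substrate, read after 2 h substrate loading. Cells were HCT116 carrying the p53-responsive beta-lactamase reporter, dosed 16 h at 37C, 5% CO2; CellTiter-Glo measured in parallel.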

[8] = CCTE_Shafer_MEA_dev_firing_rate_mean: CCTE's Neural Network Formation Assay for Mean Firing Rate, Shafer Lab (AID 2284031)
Method in brief: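 Steps: seed rat cortical cells (1.5 x 10^5/well) with laminin on PEI-coated MEA; dose day 0; record DIV 5/7/9/12, full media and compound exchange after DIV 5 and 9 recordings; compute well-mean firing rate AUC.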

[9] = CCTE_Shafer_MEA_dev_per_burst_spike_percent: CCTE's Neural Network Formation Assay for Percent of Spikes in a Burst, Shafer Lab (AID 2284032);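 also: fitted as a decrease in burst spike percentage below DMSO baseline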
Method in brief: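 Value is trapezoidal AUC over recordings on days 5, 7, 9 and 12 of the well-mean fraction of spikes falling in single-electrode bursts; rat cortical cultures exposed continuously from plating, treatment renewed DIV 5 and 9, fitted downward against DMSO.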

[10] = CCTE_Shafer_MEA_dev_active_electrodes_number: CCTE's Neural Network Formation Assay for Number of Active Electrodes, Shafer Lab (AID 2284040; active = hit-call score of the fitted dose curve at least 0.9, where 1 is the maximum;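 also: potency for loss of active electrodes versus DMSO so lower counts are hits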)
Method in brief: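 Counts electrodes per well firing at least 5 spikes/min, recorded on days 5, 7, 9 and 12 in rat cortical cultures dosed continuously from plating (treatment refreshed DIV 5, 9). Value is the area under the curve over recordings, fitted downward relative to DMSO.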

[11] = CCTE_Shafer_MEA_dev_burst_rate: CCTE's Neural Network Formation Assay for Burst Rate, Shafer Lab (AID 2284042)
Method in brief: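 Developmental network assay measuring how 12-day exposure of rat cortical neuron cultures alters bursting on extracellular MEA recordings. Values are AUC of well-mean burst rate across four recording days, relative to DMSO vehicle.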

[12] = CCTE_Shafer_MEA_dev_bursting_electrodes_number: CCTE's Neural Network Formation Assay for Number of Bursting Electrodes, Shafer Lab (AID 2284043; active = hit-call score of the fitted dose curve at least 0.9, where 1 is the maximum;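 also: potency is for loss of bursting electrodes relative to DMSO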)
Method in brief: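 Number of electrodes reaching ≥1 burst every 2 min was recorded at DIV 5, 7, 9 and 12 and collapsed as trapezoidal area under the curve. Cultures were rat cortical neurons on MEA plates, dosed continuously from plating with medium and treatment refreshed on DIV 5 and 9.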

[13] = CCTE_Shafer_MEA_dev_per_burst_interspike_interval: CCTE's Neural Network Formation Assay for Burst Interspike Interval, Shafer Lab (AID 2284044)
Method in brief: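 Developmental network-formation MEA in primary rat cortical cultures with exposure spanning days 0–12. Within-burst ISI is averaged per well and integrated across recording days by area under the curve, with DMSO as negative control baseline.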

[14] = CCTE_Shafer_MEA_dev_burst_duration_mean: CCTE's Neural Network Formation Assay for Mean Burst Duration, Shafer Lab (AID 2284045)
Method in brief: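 Mean single-electrode burst duration (first to last spike), averaged over bursting electrodes per well, then integrated as area-under-curve across recordings at days 5, 7, 9 and 12. Rat cortical cultures on MEAs, compound present from plating, refreshed at feeds.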

[15] = CCTE_Shafer_MEA_dev_interburst_interval_mean: CCTE's Neural Network Formation Assay for Mean Interburst Interval, Shafer Lab (AID 2284046);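 also: well-mean interburst interval of bursting electrodes as AUC over four recording days; curve fitted for decrease in interburst interval relative to DMSO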
Method in brief: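 Network formation assay in primary rat cortical cultures, exposed from DIV 0 to 12. Mean interburst interval per well, integrated as AUC over four recordings.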

[16] = CCTE_Shafer_MEA_dev_network_spike_number: CCTE's Neural Network Formation Assay for Number of Network Spikes, Shafer Lab (AID 2284048);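 also: synchronized bursts across electrodes counted on days 5 7 9 12 and integrated as AUC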
Method in brief: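 Number of network spikes (coordinated firing across electrodes) recorded on days 5, 7, 9 and 12 and summarised as area under the curve. Rat cortical cultures on MEA, continuous compound exposure with full medium/treatment exchange at DIV 5 and 9.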

[17] = CCTE_Shafer_MEA_dev_network_spike_peak: CCTE's Neural Network Formation Assay for Mean Number of Electrodes in Network Spike, Shafer Lab (AID 2284049);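 also: fitted for loss of signal meaning fewer electrodes in network spikes than DMSO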
Method in brief: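 Rat cortical primary culture, 1.5 x 10^5 cells/well, 48-well MEA (16 electrodes/well). Dosing day 0 through DIV 12, full media/compound exchange DIV 5, 9. AxIS adaptive spike detection; AUC over days 5/7/9/12; loss-of-signal vs DMSO.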

[18] = CCTE_Shafer_MEA_dev_spike_duration_mean: CCTE's Neural Network Formation Assay for Mean Spike Duration, Shafer Lab (AID 2284051);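 also: mean network spike duration pooled as area under curve over DIV 5 to 12 recordings; potency for a decrease in mean network spike duration versus DMSO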
Method in brief: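 With DMSO as baseline, loss of mean network spike duration was scored from extracellular recordings of rat cortical neurons on MEA plates. Exposure spanned plating to DIV 12; the four recording days were collapsed into one AUC value.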

[19] = CCTE_Shafer_MEA_dev_network_spike_duration_std: CCTE's Neural Network Formation Assay for Standard Deviation of Network Spike Duration, Shafer Lab (AID 2284052);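 also: hits are decreases in network spike duration SD versus DMSO vehicle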
Method in brief: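 Developing networks of rat cortical neurons were exposed over twelve days in vitro on 48-well MEA plates. Trapezoidal AUC of recordings (DIV 5–12) was analysed for signal loss relative to DMSO vehicle.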

[20] = CCTE_Shafer_MEA_dev_per_network_spike_spike_number_mean: CCTE's Neural Network Formation Assay for Mean Number of Spikes in a Network Spike, Shafer Lab (AID 2284053);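 also: fitted as decrease in spikes per network spike relative to DMSO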
Method in brief: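 First, rat cortical cells (1.5 x 10^5/well) were seeded onto MEA wells; second, dosing began at plating and was refreshed on DIV 5 and 9; finally, network-spike spike counts across DIV 5–12 were summarized as AUC.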

[21] = CCTE_Shafer_MEA_dev_per_network_spike_spike_percent: CCTE's Neural Network Formation Assay for Percent of Spikes in a Network Spike, Shafer Lab (AID 2284054)
Method in brief: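 Metric: fraction of spikes falling in a 0.05 s window at network-spike peaks. Recordings were made on days 5, 7, 9 and 12 and collapsed by trapezoidal AUC. Cultures were rat cortical neurons on MEA plates, dosed continuously from plating, re-dosed at media changes.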

[22] = UKN5_HCS_SBAD2_cell_viability: Viability Assessment in the University of Konstanz (UKN) Leist Lab Neurite Outgrowth Assay in human iPSC-derived immature Dorsal Root Ganglia Neurons (UKN5) (AID 2284056)
Method in brief: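 iPSC-derived immature peripheral neurons (SBAD2) seeded on Matrigel with CHIR99021, SU5402 and DAPT, dosed 1 h later for 24 h. Viability from Hoechst H-33342 and calcein-AM live staining, high-content imaging; bidirectional fit versus DMSO.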

[23] = CCTE_Shafer_MEA_dev_LDH: CCTE's Lactate Dehydrogenase Assay for Cytotoxicity in the Neural Network Formation Assay, Shafer Lab (AID 2284068; active = hit-call score of the fitted dose curve at least 0.9, where 1 is the maximum;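 also: exposure for twelve days from plating with re-dosing on DIV 5 and 9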)
Method in brief: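 Developing rat cortical networks on MEA plates are exposed to compound for 12 days from plating. LDH activity is measured spectrophotometrically, with DMSO as baseline.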

Measured: AC50

Brc1ccc(Oc2cc(Br)c(Br)cc2Br)c(Br)c1
active: [9] 13.2 µM | [10] 14.1 µM | [12] 13.6 µM | [17] 10 µM | [18] 10 µM | [20] 10 µM | [21] 13.5 µM | [23] 11.9 µM
inactive: all other assays above
